# Measured values from PubChem BioAssay.
# Biological target: Tumor necrosis factor receptor superfamily member 10B (Homo sapiens) (UniProt O14763)
# Assay: caspase-8 TRAIL sensitization, hit retest, confirmation, cell-based, NB7+caspase-8, with/without TRAIL, luminescence panel (AID 651596)
# Details: NB7 neuroblastoma + caspase-8, TRAIL sensitization, luminescence viability, with TRAIL, mean of runs, at 10 µM, stronger effect = higher value; in the data active = activity above about 50%; inactive = the rest
# Tumor necrosis factor receptor superfamily member 10B (Homo sapiens), sequence (O14763 whole entry, looked up): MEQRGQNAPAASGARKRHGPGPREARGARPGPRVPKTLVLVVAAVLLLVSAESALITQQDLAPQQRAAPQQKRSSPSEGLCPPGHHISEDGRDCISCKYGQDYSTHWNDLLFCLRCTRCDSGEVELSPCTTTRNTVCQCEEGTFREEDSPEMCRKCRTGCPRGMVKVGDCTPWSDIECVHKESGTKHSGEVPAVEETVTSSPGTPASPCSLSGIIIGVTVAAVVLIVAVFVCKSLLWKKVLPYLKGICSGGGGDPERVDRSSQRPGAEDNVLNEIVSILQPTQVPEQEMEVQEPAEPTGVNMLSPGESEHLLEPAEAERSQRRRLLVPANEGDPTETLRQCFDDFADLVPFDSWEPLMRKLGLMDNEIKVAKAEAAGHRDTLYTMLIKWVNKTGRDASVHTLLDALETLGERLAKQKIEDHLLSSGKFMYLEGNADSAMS
row,SMILES,activity
1,COc1ccc(Oc2c(Cl)cnn(-c3ccc(Cl)c(Cl)c3)c2=O)cc1,98.5%
2,COc1ccc(CN(C(=O)CSc2nnc(-c3ccccc3C)o2)c2ccc(F)cc2)cc1,97.9%
3,CC(=O)Oc1ccc(/C=C/c2nc3ccccc3c(=O)o2)cc1,80.2%
4,CC(=O)Oc1ccccc1C(=O)C=Cc1cccc([N+](=O)[O-])c1,36.3%
5,CCC(=O)N1CCN(c2ccc(NC(=O)c3cc4ccccc4o3)cc2Cl)CC1,79.6%
6,COc1cccc(/C=N/Nc2nn3cnnc3c3ccccc23)c1,62%
7,Cc1nn(-c2ccccc2)c(Cl)c1/C=N/NC(=O)c1[nH]ncc1Br,83.7%
8,CN(C)c1ccc(-c2nc3ccccn3c2/N=C/c2ccc(Br)cc2)cc1,69.3%
9,CCn1c(=O)c([N+](=O)[O-])c(Cl)c2ccccc21,83.6%
10,Cc1ccc(C2=Nc3ccccc3N=C(C(Cl)Cl)C2)cc1,7.3%
11,CC(C)(C)C(=O)Nc1ccc(-c2cn3ccsc3n2)cc1,95.7%
12,COc1ccc(/C=N\n2nnc3ccccc32)cc1,53.3%
13,CCn1cc(C(=O)NCC(OC)OC)c(=O)c2cc(S(=O)(=O)N3CCC(C)CC3)ccc21,57.3%
14,N/C(Cc1ccc(Cl)cc1)=N\OC(=O)c1cccc2ccccc12,99%
15,CC(=O)N1CCc2c(sc(NC(=O)c3ccc([N+](=O)[O-])o3)c2C(N)=O)C1,51.4%
16,COc1ccccc1Nc1nc(N)nc(CCl)n1,98.8%
17,CCOc1ccc2nc(-c3ccccc3)[nH]c2c1,81.2%
18,Cn1c(NC(=O)c2ccc(F)cc2)nc2ccccc21,45.1%
19,COC(=O)c1ccc(-c2nc3cc(N)ccc3o2)cc1,61.9%
20,Cc1ccc(CSc2nnc(-c3cccnc3)o2)cc1,43.5%

row,SMILES,activity
1,CC(C)CC(N)c1csc(NC(=O)c2cc(C(C)(C)C)nn2Cc2ccccc2)n1 (centres undefined),70%
2,O=C(CN(Cc1ccccc1)C(=O)CCl)c1cccc(Br)c1,99.3%
3,CCC(C(=O)O/N=C(\N)c1ccccc1)c1ccccc1 (centres undefined),81.9%
4,CC1(C)N=C(N)N=C(N)N1c1cccc(C#N)c1,81.8%
5,Cn1c(-c2ccccc2F)cc2onc(-c3ccccc3)c2c1=O,63%
6,CCS(=O)(=O)c1ncc(Cl)c(C(=O)Nc2ccc(C)cc2)n1,78.6%
7,COC(=O)c1ccc(NC(=O)C(=O)c2cccn2C)cc1,59.5%
8,COc1ccccc1N1CCN(c2ccc3ccccc3n2)CC1,38.5%
9,Cc1cc(C(=O)CSc2nnc(N)s2)c(C)n1Cc1cccs1,72.5%
10,CCOc1ccc(OCC(=O)Nc2cccc(S(=O)(=O)NC3=NCCC3)c2)cc1,68.9%
11,Nc1cc2sc(-c3ccc(C(=O)O)cc3)nc2cc1Cl,52.8%
12,Cc1ccc(N=Cc2c(C)[nH]n(-c3nc4ccccc4[nH]3)c2=O)cc1,88.6%
13,COc1ccccc1-c1nnc(-c2ccc(C)cc2)o1,46.6%
14,Cc1ccc(C(=O)N/N=C\c2ccc[nH]2)cc1[N+](=O)[O-],80.7%
15,O=C(N/N=C/c1ccc([N+](=O)[O-])o1)c1cc(-c2ccc(-c3ccccc3)cc2)nc2ccccc12,85.8%
16,COc1ccc(CC(N)c2csc(NC(=O)c3cc(C(C)(C)C)nn3Cc3ccccc3)n2)cc1 (centres undefined),52.9%
17,CCOC(=O)c1nn(-c2ccc3c(c2)OCCO3)cc1O,60%
18,Clc1ccc(CSc2nc3ccncc3[nH]2)cc1,96.8%
19,N/C(Cc1ccc(Cl)c(Cl)c1)=N\OC(=O)c1cccs1,49.6%
